The values that follow come from PubChem BioAssay (NCATS).

Structures are written as SMILES. Results filed as inconclusive are left out. Where a call stands in place of a potency, no number is given. Activity calls are given as the source filed them. Unless noted, calls follow the shape of the full dose curve. Where a SMILES comes first, the peptide text is derived from it. Bridges are numbered along the chain shown (N, C = ends). [ ]: non-standard residue; d: D form. hArg = N=C(N)NCCCC[C@H](N)C(=O)O; Mpa = O=C(O)CCS

Tested on in one experiment: not listed separately
Description: Primary qHTS for small molecule stabilizers of the endoplasmic reticulum resident proteome: Secreted ER Calcium Modulated Protein (SERCaMP) assay (AID 1508630; active = well fitted curve in the direction sought with a large enough effect; an effect the other way counts as inactive or inconclusive). Conditions: SH-SY5Y GLuc-SERCaMP (Gaussia luciferase released on ER calcium loss) secretion, thapsigargin, luminescence; series mostly up to 38.4 µM. In short, it runs like this: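 GLuc-SERCaMP-expressing SH-SY5Y cells, pretreated 16 h with compound, are challenged with thapsigargin to empty ER calcium stores; after 4 h, coelenterazine is added directly to the medium and luminescence is imaged.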
On the technique in general: Quantitative high-throughput screening tests each substance at several concentrations.
For `Cc1ccsc1/C=C/C1=NCCCN1C`, the outcome was inactive. In the case of `COc1ccccc1Oc1c(NS(=O)(=O)c2ccc(C(C)(C)C)cc2)nc(-c2ncccn2)nc1OCCO`, the outcome was inactive. Consider `CC(=O)N[C@@H](CC(C)C)C(=O)O`, for which the result was inactive. Still for that read-out and setting: the entry for `CC(=O)Nc1ccccc1` is “inactive”; for `COc1ccc2cc(CCC(C)=O)ccc2c1` it is “inactive”. In the case of `CN1C(C)(C)CCCC1(C)C`, the result was inactive. The same measure, in the same setting: the entry for `CCCCC1(COC(=O)CCC(=O)O)C(=O)N(c2ccccc2)N(c2ccccc2)C1=O` is “inactive”. As to `Nc1c2c(nc3c1CCC3)CCCC2`, the outcome was inactive. Still for that read-out and setting: the entry for `COc1ccc(-c2cc(=O)c3c(O)cc(O[C@@H]4O[C@H](CO[C@@H]5O[C@@H](C)[C@H](O)[C@@H](O)[C@H]5O)[C@@H](O)[C@H](O)[C@H]4O)cc3o2)cc1O` is “inactive”. For `CC(C)C[C@@H](N)C(=O)O`, the outcome was inactive. Still for that read-out and setting: for `O=C(O)c1cc(=O)c2ccccc2o1` the value was “inactive”; for `Cc1ccc2c(c1)c1c3n2CCNC3CCC1` (centres undefined), “inactive”; for `CC(C)=CCC/C(C)=C/CO`, “inactive”. Still for that read-out and setting: for `Cc1cccc(Nc2ccccc2C(=O)O)c1C` the value was “inactive”. Take `CC(=O)Nc1ccc(OCCOCCOc2ccc(NC(C)=O)cc2)cc1`: the outcome was inactive.

For the molecule `CCc1cccc(CC)c1NC(=O)CN(CC(=O)O)CC(=O)O`, the outcome was inactive. Still for that read-out and setting: the entry for `O=C(/C=C/c1ccc(O)c(O)c1)O[C@@H]1C[C@@](OC(=O)/C=C/c2ccc(O)c(O)c2)(C(=O)O)C[C@@H](O)[C@@H]1O` is “inactive”. Turning to `CC(C)=CCC[C@@](C)(O)[C@H]1CC=C(C)CC1`, the result was inactive. On to `O=C(O)c1ccccc1C(=O)Nc1ccc(S(=O)(=O)Nc2nccs2)cc1`, for which the outcome was inactive. In the case of `O=C(O)CCCc1ccccc1`, the result was inactive.

Turning to `CCCNC(C)(C)COC(=O)c1ccccc1`, the result was inactive. The same measure, in the same setting: the entry for `CN(C/C=C/C#CC(C)(C)C)Cc1cccc2ccccc12` is “inactive”.

Tested on in a further experiment: not listed separately
Description: A High-Content qHTS Against Drug Library for the Identification of Small Molecules that Inhibit DYT1 Early Onset Primary Dystonia-Associated Cell Pathology (AID 1645839). The following applies: HEK293 Flp-In EGFP-delE TorsinA, punctate imaging, 48 h; series mostly up to 46.1 µM. The method, boiled down: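 Flp-In T-REx 293 cells with tetracycline-inducible EGFP-delE hTOR1A (WT EGFP-hTOR1A as reference), 800 cells/well; compound added with tetracycline, 48 h at 37 C. Fixed, permeabilized cells imaged; %pathology (punctate TorsinA) primary, cell count counterscreen.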
Take `Cc1ccsc1/C=C/C1=NCCCN1C`: the Potency entry is “inactive”.

In the case of `C/C=C/C(=O)N(CC)c1ccccc1C`, the Potency result was “inactive”.

On to `CC(=O)N[C@@H](CC(C)C)C(=O)O`, for which the Potency result was “inactive”. As to `COC(=O)c1cccnc1`, the Potency entry is “inactive”. Same read-out and setting: for `O=C(NCN1CCOCC1)c1cnccn1` the value was “inactive”; for `CC(=O)Nc1ccccc1`, “inactive”. Regarding `COc1ccc2cc(CCC(C)=O)ccc2c1`, the Potency entry is “inactive”. Same read-out and setting: the entry for `CN1C(C)(C)CCCC1(C)C` is “inactive”. Still for that read-out and setting: the entry for `CCCCC1(COC(=O)CCC(=O)O)C(=O)N(c2ccccc2)N(c2ccccc2)C1=O` is “inactive”. Same read-out and setting: for `CC1(C)S[C@@H]2[C@H](NC(=O)C(C(=O)O)c3ccccc3)C(=O)N2[C@H]1C(=O)O` (some centres undefined) the value was “inactive”; for `Nc1c2c(nc3c1CCC3)CCCC2`, “inactive”. As to `O=C(O)Cc1cn(-c2ccccc2)nc1-c1ccc(Cl)cc1`, the Potency result is “inactive”. In the case of `NC(=O)[C@@H]1CSSCCC(=O)N[C@@H](CCCCN=C(N)N)C(=O)NCC(=O)N[C@@H](CC(=O)O)C(=O)N[C@@H](Cc2c[nH]c3ccccc23)C(=O)N2CCC[C@H]2C(=O)N1` ([Mpa][hArg]GDWPC-NH2; disulfide 1-7), the Potency result was “inactive”. Same read-out and setting: for `CC(C)C[C@@H](N)C(=O)O` the value was “inactive”. Take `N[C@@H](Cc1ccc(O)cc1)C(=O)O`: the % pathology change, negative = correction is -10.7% [at 9.22 µM] (inactive). For the molecule `O=C(O)CCC(=O)O`, the Potency entry was “inactive”.

For the molecule `Cc1c(NC(=O)c2cccnc2)c(=O)n(-c2ccccc2)n1C`, the Potency result is “inactive”. Regarding `OC(CCN1CCCC1)(c1ccccc1)C1CCCCC1` (centres undefined), the Potency result is “inactive”. Same read-out and setting: for `Cc1cc(=O)[nH]c(=S)[nH]1` the value was “inactive”; for `COc1ccc(C(=O)N2CCN(CC(=O)N3CCOCC3)CC2)cc1`, “inactive”.

For `CC(C)=CCC/C(C)=C/CO`, the Potency result is “inactive”. On the same count and under the same terms, for `NNc1nnc(NN)c2ccccc12` the value was “inactive”; for `CCc1cccc(CC)c1NC(=O)CN(CC(=O)O)CC(=O)O`, “inactive”. Regarding `Cn1cc(C(=O)[C@@H]2CCc3nc[nH]c3C2)c2ccccc21`, the Potency result is “inactive”. As to `O=C(/C=C/c1ccc(O)c(O)c1)O[C@@H]1C[C@@](OC(=O)/C=C/c2ccc(O)c(O)c2)(C(=O)O)C[C@@H](O)[C@@H]1O`, the Potency result is “inactive”. On to `CC(C)=CCC[C@@](C)(O)[C@H]1CC=C(C)CC1`, for which the Potency entry was “inactive”.

With `O=C1C(c2[nH]c3ccccc3c2O)=Nc2ccccc21`, the Potency entry was “inactive”.

For `O=C(O)c1ccccc1C(=O)Nc1ccc(S(=O)(=O)Nc2nccs2)cc1`, the Potency result was “inactive”.

As to `O=C(O)CCCc1ccccc1`, the Potency result is “inactive”. Same read-out and setting: for `COc1ccc(NS(=O)(=O)c2ccc(N)cc2)nn1` the value was “inactive”; for `CCCNC(C)(C)COC(=O)c1ccccc1`, “inactive”; for `CN(C/C=C/C#CC(C)(C)C)Cc1cccc2ccccc12`, “inactive”.

In a further experiment the target is Cytochrome P450 2D6 (Homo sapiens) (UniProt P10635). Description: Cytochrome P450 family 2 subfamily D member 6 (CYP2D6) small molecule antagonists: luciferase biochemical (cell-free) qHTS assay (AID 1645840; active = well fitted curve in the direction sought with a large enough effect in the repeat runs; an effect the other way counts as inactive or inconclusive; also: nearly all actives have a fitted effect of over 55% in size; also: potency is read from the fitted curve at half-maximal effect). Conditions: P450-Glo CYP2D6 enzyme, luciferin luminescence, 1 h; series mostly up to 57.4 µM. The method, boiled down: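 P450-Glo luminescent screen: recombinant CYP2D6 enzyme–proluciferin substrate mix preincubated with compound 10 min at room temperature, then NADPH regeneration added for 1 h at room temperature. Detection reagent added for 20 min; luciferin light read as relative luminescence units.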
Sequence of Cytochrome P450 2D6 (Homo sapiens) (P10635 whole entry, looked up): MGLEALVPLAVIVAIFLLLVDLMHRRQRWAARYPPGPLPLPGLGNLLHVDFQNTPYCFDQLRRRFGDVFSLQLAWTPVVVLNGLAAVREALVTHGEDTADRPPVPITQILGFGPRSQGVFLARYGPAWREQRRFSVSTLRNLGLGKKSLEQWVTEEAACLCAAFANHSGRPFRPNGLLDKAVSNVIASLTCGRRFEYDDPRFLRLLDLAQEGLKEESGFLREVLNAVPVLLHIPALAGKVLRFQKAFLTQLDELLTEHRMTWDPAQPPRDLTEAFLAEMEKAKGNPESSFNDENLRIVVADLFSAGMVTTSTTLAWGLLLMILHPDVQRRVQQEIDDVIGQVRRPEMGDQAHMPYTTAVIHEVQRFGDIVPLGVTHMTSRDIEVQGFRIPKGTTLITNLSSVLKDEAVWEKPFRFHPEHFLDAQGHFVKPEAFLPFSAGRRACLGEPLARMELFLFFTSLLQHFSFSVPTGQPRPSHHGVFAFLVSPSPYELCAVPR
With `COc1ccccc1Oc1c(NS(=O)(=O)c2ccc(C(C)(C)C)cc2)nc(-c2ncccn2)nc1OCCO`, the Potency result was “inactive”. Same read-out and setting: the entry for `C/C=C/C(=O)N(CC)c1ccccc1C` is “inactive”; for `COC(=O)c1cccnc1` it is “inactive”. Turning to `O=C(NCN1CCOCC1)c1cnccn1`, the Potency result was “inactive”. Same read-out and setting: for `CC1(C)S[C@@H]2[C@H](NC(=O)C(C(=O)O)c3ccccc3)C(=O)N2[C@H]1C(=O)O` (some centres undefined) the value was “inactive”; for `O=C(O)Cc1cn(-c2ccccc2)nc1-c1ccc(Cl)cc1`, “inactive”.

Consider `NC(=O)[C@@H]1CSSCCC(=O)N[C@@H](CCCCN=C(N)N)C(=O)NCC(=O)N[C@@H](CC(=O)O)C(=O)N[C@@H](Cc2c[nH]c3ccccc23)C(=O)N2CCC[C@H]2C(=O)N1` ([Mpa][hArg]GDWPC-NH2; disulfide 1-7), for which the Potency entry is “inactive”. Same read-out and setting: for `COc1ccc(-c2cc(=O)c3c(O)cc(O[C@@H]4O[C@H](CO[C@@H]5O[C@@H](C)[C@H](O)[C@@H](O)[C@H]5O)[C@@H](O)[C@H](O)[C@H]4O)cc3o2)cc1O` the value was “inactive”; for `O=C(O)CCC(=O)O`, “inactive”; for `Cc1c(NC(=O)c2cccnc2)c(=O)n(-c2ccccc2)n1C`, “inactive”. Still for that read-out and setting: for `Cc1cc(=O)[nH]c(=S)[nH]1` the value was “inactive”; for `COc1ccc(C(=O)N2CCN(CC(=O)N3CCOCC3)CC2)cc1`, “inactive”.

With `NNc1nnc(NN)c2ccccc12`, the Potency was 22.9 µM (active). Regarding `Cn1cc(C(=O)[C@@H]2CCc3nc[nH]c3C2)c2ccccc21`, the Potency is 12.3 µM (active).

Take `O=C1C(c2[nH]c3ccccc3c2O)=Nc2ccccc21`: the Potency entry is “inactive”.
